Measurements: the supplement of paper PMC10849652
The full data set covers some 8,800 targets. This sample favours those with a hit. About 0.5% of all pairs of compound and target were hits.

Tests used:
Assay in all cases: log2 fold change, soluble protein after heating vs DMSO (PISA); higher = thermal stabilisation; K562 lysate, 10 uM; active = over 0.2 and 3.5 SD of the protein, either way, in both replicates (recomputed)
alvocidib = compound: CN1CC[C@H](c2c(O)cc(O)c3c(=O)cc(-c4ccccc4Cl)oc23)[C@H](O)C1 [alvocidib]
Procedure, shortened: (§1)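 Following dounce homogenisation of K562 pellets in PBS pH 7.4 with 1 mM MgCl2, crude extract at 1 mg/mL protein was incubated for 30 min with 10 μM compound. Aliquots were then heated for 3 min over 48°C-58°C and pooled, NP-40 was added to 0.5% at 4°C, and soluble protein was recovered as the supernatant at 21,000xg for 90 min. Channel-sum-equalised TMTpro 16plex LC-MS/MS quantified this protein. Each value, from duplicates, is a log-two fold change in thermal stability relative to solvent controls.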

Tubastatin A = compound: CN1CCc2c(c3ccccc3n2Cc2ccc(C(=O)NO)cc2)C1 [Tubastatin A]
Procedure, shortened: as §1

[1] = compound: CNC(=O)C1=CC=CC=C1NC2=NC(=NC=C2Cl)NC3=C(C=C(C=C3)N4CCOCC4)OC
Procedure, shortened: as §1

defactinib = compound: CNC(=O)c1ccc(Nc2ncc(C(F)(F)F)c(NCc3nccnc3N(C)S(C)(=O)=O)n2)cc1 [defactinib]
Procedure, shortened: as §1

[2] = compound: CNc1nc(-c2ccc3c(N)n[nH]c3c2)cc(N2C[C@@H](C(=O)NC3CCCCC3)CC[C@H]2C)n1
Procedure, shortened: as §1

encorafenib = compound: COC(=O)N[C@@H](C)CNc1nccc(-c2cn(C(C)C)nc2-c2cc(Cl)cc(NS(C)(=O)=O)c2F)n1 [encorafenib]
Procedure, shortened: as §1

[3] = compound: COC(=O)[C@H](CCSC)NC(=O)C1=C(C=C(C=C1)NC[C@H](CS)N)C2=CC=CC=C2
Procedure, shortened: as §1

alisertib = compound: COc1cc(Nc2ncc3c(n2)-c2ccc(Cl)cc2C(c2c(F)cccc2OC)=NC3)ccc1C(=O)O [alisertib]
Procedure, shortened: as §1

[4] = compound: COc1cc2nc(-c3cc(F)ccc3O)nc(N[C@@H]3CNC[C@H]3C(C)(C)O)c2cc1OC
Procedure, shortened: as §1

gefitinib = compound: COc1cc2ncnc(Nc3ccc(F)c(Cl)c3)c2cc1OCCCN1CCOCC1 [gefitinib]
Procedure, shortened: as §1

Measured: log2 fold change

TMEM87A (UniProt Q8NBN3)
Chain of UniProt Q8NBN3 (Q8NBN3 whole entry, looked up): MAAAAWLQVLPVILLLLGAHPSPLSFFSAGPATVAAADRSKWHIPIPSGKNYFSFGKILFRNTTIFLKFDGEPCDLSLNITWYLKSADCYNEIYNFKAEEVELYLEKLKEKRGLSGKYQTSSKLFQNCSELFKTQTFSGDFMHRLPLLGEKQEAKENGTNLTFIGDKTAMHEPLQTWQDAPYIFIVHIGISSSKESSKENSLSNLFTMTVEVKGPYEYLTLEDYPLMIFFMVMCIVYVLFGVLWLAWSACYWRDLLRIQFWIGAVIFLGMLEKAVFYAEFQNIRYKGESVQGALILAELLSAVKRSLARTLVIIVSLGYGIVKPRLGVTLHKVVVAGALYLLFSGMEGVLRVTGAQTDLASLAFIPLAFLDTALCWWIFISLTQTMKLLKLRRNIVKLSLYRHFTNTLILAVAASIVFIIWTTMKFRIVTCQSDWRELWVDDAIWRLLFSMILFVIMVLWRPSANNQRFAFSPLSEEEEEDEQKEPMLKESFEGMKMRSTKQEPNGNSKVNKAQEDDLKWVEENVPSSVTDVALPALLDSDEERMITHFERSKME
inactive: alvocidib -0.076 | Tubastatin A -0.013 | [1] -0.012 | defactinib -0.006 | [2] -0.017 | encorafenib 0.022 | [3] -0.045 | alisertib -0.02 | [4] 0.015 | gefitinib 0.022

TMEM177 (UniProt Q53S58)
Chain of UniProt Q53S58 (Q53S58 whole entry, looked up): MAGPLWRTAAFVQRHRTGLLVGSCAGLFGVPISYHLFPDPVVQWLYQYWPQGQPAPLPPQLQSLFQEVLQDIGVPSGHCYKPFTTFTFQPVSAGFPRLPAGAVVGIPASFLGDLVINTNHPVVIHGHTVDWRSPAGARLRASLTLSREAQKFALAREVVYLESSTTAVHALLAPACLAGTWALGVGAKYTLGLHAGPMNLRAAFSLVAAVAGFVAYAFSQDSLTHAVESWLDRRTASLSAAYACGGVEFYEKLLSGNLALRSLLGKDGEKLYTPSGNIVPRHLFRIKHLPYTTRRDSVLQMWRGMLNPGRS
inactive: alvocidib 0.042 | Tubastatin A 0.05 | [1] 0.075 | defactinib -0.009 | encorafenib 0.019 | [3] 0.153 | [4] 0.002

TRIM33 (UniProt H0Y612)
inactive: alvocidib -0.081 | Tubastatin A -0.034 | [1] 0.119 | defactinib -0.007 | [2] 0.075 | encorafenib 0.014 | [3] 0.122 | alisertib -0.006 | [4] 0.09 | gefitinib -0.102

TLK2 isoform 2 (UniProt Q86UE8)
Chain of UniProt Q86UE8 (Q86UE8 whole entry, looked up): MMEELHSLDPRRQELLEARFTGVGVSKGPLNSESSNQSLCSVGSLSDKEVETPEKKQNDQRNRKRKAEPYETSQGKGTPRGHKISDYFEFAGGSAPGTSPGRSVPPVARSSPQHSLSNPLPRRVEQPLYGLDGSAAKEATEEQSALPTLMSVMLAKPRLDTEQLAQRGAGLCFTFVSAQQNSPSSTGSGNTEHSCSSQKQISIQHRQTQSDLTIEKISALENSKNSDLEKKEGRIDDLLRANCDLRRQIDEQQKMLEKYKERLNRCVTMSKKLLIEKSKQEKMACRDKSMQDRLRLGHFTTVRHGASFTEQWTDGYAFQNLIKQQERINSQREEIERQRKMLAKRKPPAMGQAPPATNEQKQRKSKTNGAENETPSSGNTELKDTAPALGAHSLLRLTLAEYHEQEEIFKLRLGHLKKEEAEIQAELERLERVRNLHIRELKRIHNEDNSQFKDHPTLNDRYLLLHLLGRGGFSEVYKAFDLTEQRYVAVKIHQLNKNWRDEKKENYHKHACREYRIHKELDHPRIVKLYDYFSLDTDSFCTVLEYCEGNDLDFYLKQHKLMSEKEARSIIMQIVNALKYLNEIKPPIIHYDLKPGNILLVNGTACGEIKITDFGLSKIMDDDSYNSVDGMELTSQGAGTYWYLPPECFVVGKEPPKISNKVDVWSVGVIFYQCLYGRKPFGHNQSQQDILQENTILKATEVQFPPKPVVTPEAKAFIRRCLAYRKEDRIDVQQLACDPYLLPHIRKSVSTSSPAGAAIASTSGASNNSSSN
inactive: alvocidib -0.027 | Tubastatin A -0.07 | [1] -0.03 | defactinib 0.117 | [2] -0.071 | encorafenib 0.046 | [3] -0.063 | alisertib -0.01 | [4] 0.041 | gefitinib -0.004

TRIM56 (UniProt Q9BRZ2)
inactive: alvocidib -0.013 | Tubastatin A -0.13 | [1] 0.067 | defactinib 0.008 | [2] -0.059 | encorafenib 0.068 | [3] -0.21 | alisertib 0.04 | [4] 0.001 | gefitinib -0.01

UBR4 (UniProt Q5T4S7)
inactive: alvocidib 0.009 | Tubastatin A -0.06 | [1] 0.006 | defactinib 0.006 | [2] -0.034 | encorafenib 0.003 | [3] 0.018 | alisertib 0.001 | [4] 0.001 | gefitinib -0.029

TRIM33 isoform 2 (UniProt Q9UPN9)
inactive: alvocidib -0.029 | Tubastatin A -0.131 | [1] 0.016 | defactinib -0.001 | [2] -0.006 | encorafenib 0.006 | [3] 0.052 | alisertib -0.003 | [4] 0.046 | gefitinib 0.005

TUBGCP2 isoform 4 (UniProt Q9BSJ2)
Chain of UniProt Q9BSJ2 (Q9BSJ2 whole entry, looked up): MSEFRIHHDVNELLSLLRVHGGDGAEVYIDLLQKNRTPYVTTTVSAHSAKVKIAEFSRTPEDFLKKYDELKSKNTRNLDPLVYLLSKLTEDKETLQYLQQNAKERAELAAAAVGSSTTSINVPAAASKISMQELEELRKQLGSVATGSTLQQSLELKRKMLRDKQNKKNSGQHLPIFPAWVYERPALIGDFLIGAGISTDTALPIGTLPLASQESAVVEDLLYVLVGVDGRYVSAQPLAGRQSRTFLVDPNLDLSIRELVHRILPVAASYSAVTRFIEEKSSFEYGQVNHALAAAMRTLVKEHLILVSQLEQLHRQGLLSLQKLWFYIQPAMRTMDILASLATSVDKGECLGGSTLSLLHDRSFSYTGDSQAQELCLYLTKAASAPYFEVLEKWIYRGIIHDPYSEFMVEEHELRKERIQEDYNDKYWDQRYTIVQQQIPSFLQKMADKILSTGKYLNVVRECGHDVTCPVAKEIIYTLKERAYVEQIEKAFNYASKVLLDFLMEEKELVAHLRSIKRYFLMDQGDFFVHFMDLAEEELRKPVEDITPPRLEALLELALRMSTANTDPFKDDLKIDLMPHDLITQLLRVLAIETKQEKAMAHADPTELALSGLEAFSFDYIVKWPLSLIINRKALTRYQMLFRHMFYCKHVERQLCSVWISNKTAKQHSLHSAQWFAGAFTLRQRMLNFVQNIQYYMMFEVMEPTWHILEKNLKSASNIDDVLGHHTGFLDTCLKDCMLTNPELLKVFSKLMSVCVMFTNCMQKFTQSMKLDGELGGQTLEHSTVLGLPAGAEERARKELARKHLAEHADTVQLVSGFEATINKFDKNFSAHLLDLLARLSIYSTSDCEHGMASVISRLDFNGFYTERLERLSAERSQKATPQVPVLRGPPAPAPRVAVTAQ
inactive: alvocidib -0.007 | Tubastatin A -0.008 | [1] 0.053 | defactinib 0.032 | [2] 0.003 | encorafenib 0.045 | [3] -0.026 | alisertib 0.021 | [4] 0.017 | gefitinib -0.018

UBR1 (UniProt Q8IWV7)
inactive: alvocidib -0.018 | Tubastatin A -0.026 | [1] 0.009 | defactinib 0.001 | [2] -0.03 | encorafenib 0.033 | [3] 0.055 | alisertib 0.003 | [4] -0.007 | gefitinib 0.016

TRMT2A (UniProt Q8IZ69)
inactive: alvocidib -0.014 | Tubastatin A -0.144 | [1] 0.019 | defactinib 0.041 | [2] -0.018 | encorafenib 0.019 | [3] 0.098 | alisertib 0.043 | [4] 0.007 | gefitinib 0.007

TFAP4 (UniProt Q01664)
inactive: alvocidib -0.037 | Tubastatin A 0.135 | [1] 0.133 | defactinib -0.066 | encorafenib 0.156 | [3] -0.108 | alisertib -0.106 | [4] -0.097 | gefitinib -0.096

TMEM167B (UniProt Q9NRX6)
inactive: alvocidib -0.167 | Tubastatin A -0.028 | [1] 0.06 | defactinib 0.015 | encorafenib 0.026 | [3] -0.022 | alisertib 0.012 | [4] 0.032 | gefitinib 0.032

UFSP2 (UniProt Q9NUQ7)
inactive: alvocidib 0.034 | Tubastatin A 0.024 | [1] -0.045 | defactinib 0.022 | [2] -0.036 | encorafenib 0.031 | [3] 0.055 | alisertib 0.019 | [4] 0.035 | gefitinib -0.031

TNIK isoform 4 (UniProt Q9UKE5)
inactive: alvocidib -0.015 | Tubastatin A -0.071 | [1] 0.085 | defactinib 0.148 | [2] -0.04 | encorafenib -0.026 | [3] -0.097 | alisertib -0.026 | [4] 0.247 | gefitinib -0.005

TBRG4 (UniProt Q969Z0)
Chain of UniProt Q969Z0 (Q969Z0 whole entry, looked up): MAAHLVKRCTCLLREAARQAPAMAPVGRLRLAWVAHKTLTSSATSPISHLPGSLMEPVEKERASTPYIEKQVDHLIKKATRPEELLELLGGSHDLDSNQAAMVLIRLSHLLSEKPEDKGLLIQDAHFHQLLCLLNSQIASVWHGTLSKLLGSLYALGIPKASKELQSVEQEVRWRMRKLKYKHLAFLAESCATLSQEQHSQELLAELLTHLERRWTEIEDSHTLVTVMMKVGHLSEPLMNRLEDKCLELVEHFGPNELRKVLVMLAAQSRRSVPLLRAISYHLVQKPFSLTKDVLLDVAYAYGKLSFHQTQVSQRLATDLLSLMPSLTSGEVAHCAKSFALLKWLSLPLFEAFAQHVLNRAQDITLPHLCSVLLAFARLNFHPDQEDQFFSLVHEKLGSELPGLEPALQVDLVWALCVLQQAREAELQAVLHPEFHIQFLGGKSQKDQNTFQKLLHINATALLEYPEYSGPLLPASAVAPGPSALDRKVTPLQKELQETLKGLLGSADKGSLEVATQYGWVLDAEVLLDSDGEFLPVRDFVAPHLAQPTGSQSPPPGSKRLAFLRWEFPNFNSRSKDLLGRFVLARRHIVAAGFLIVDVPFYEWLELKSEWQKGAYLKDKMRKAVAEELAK
inactive: alvocidib 0.017 | Tubastatin A -0.089 | [1] 0.007 | defactinib 0.071 | [2] -0.018 | encorafenib 0.01 | [3] -0.013 | alisertib 0.037 | [4] -0.008 | gefitinib -0.015

TYMS (UniProt P04818)
inactive: alvocidib 0.015 | Tubastatin A -0.023 | [1] 0.017 | defactinib 0.002 | [2] -0.018 | encorafenib 0.013 | [3] -0.006 | alisertib 0.021 | [4] 0.006 | gefitinib -0.024

UBXN10 (UniProt Q96LJ8)
Chain of UniProt Q96LJ8 (Q96LJ8 whole entry, looked up): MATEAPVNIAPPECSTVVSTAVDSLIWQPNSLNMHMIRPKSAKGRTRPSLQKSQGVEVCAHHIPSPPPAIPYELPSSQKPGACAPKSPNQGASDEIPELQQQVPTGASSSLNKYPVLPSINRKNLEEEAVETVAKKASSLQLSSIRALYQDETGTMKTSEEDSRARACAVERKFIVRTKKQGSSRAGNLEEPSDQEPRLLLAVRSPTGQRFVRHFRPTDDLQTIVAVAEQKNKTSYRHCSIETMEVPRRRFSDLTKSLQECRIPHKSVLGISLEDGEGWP
inactive: alvocidib -0.036 | Tubastatin A -0.02 | [1] 0.051 | defactinib 0.026 | [2] 0.019 | encorafenib 0.045 | [3] -0.116 | [4] -0.006

TRAF2 isoform 2 (UniProt Q12933)
Chain of UniProt Q12933 (Q12933 whole entry, looked up): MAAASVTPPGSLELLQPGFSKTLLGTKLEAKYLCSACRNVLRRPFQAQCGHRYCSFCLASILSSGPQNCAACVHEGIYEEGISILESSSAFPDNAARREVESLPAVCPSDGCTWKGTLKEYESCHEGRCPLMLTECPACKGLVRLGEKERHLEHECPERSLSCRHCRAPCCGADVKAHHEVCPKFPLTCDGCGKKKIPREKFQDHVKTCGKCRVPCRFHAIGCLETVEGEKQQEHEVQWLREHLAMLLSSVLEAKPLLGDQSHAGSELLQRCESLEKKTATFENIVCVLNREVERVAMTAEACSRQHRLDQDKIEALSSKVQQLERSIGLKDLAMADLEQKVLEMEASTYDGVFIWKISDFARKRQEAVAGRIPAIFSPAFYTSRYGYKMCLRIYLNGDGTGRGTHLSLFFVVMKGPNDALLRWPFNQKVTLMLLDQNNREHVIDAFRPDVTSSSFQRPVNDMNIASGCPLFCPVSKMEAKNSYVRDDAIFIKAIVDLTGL
inactive: alvocidib -0.006 | Tubastatin A -0.006 | [1] 0.025 | defactinib -0.013 | [2] 0.01 | encorafenib 0.004 | [3] -0.198 | alisertib 0.003 | [4] -0.007 | gefitinib -0.04

TRIP13 (UniProt Q15645)
inactive: alvocidib 0.018 | Tubastatin A -0.159 | [1] 0.014 | defactinib 0.07 | [2] -0.049 | encorafenib 0.03 | [3] 0.114 | alisertib 0 | [4] 0.014 | gefitinib -0.036

TPP2 (UniProt P29144)
inactive: alvocidib 0.018 | Tubastatin A -0.028 | [1] -0.014 | defactinib -0.014 | [2] -0.03 | encorafenib 0 | [3] 0.068 | alisertib -0.02 | [4] 0 | gefitinib 0.008

TPX2 (UniProt Q9ULW0)
inactive: alvocidib -0.002 | Tubastatin A -0.129 | [1] 0.014 | defactinib 0.01 | [2] 0.045 | encorafenib 0.041 | alisertib 0.043 | [4] -0.027 | gefitinib 0.012
active: [3] -0.215

TK1 (UniProt K7ERV3)
inactive: alvocidib -0.028 | Tubastatin A 0.118 | [1] -0.002 | defactinib -0.024 | [2] 0.121 | encorafenib -0.199 | [3] 0.006 | alisertib -0.283 | gefitinib 0.214

UBL5 (UniProt Q9BZL1)
inactive: alvocidib -0.117 | Tubastatin A 0.023 | [1] -0.048 | defactinib 0.041 | [2] -0.045 | encorafenib -0.012 | [3] -0.06 | alisertib 0.039 | gefitinib -0.141

UBE4A isoform 2 (UniProt Q14139)
Chain of UniProt Q14139 (Q14139 whole entry, looked up): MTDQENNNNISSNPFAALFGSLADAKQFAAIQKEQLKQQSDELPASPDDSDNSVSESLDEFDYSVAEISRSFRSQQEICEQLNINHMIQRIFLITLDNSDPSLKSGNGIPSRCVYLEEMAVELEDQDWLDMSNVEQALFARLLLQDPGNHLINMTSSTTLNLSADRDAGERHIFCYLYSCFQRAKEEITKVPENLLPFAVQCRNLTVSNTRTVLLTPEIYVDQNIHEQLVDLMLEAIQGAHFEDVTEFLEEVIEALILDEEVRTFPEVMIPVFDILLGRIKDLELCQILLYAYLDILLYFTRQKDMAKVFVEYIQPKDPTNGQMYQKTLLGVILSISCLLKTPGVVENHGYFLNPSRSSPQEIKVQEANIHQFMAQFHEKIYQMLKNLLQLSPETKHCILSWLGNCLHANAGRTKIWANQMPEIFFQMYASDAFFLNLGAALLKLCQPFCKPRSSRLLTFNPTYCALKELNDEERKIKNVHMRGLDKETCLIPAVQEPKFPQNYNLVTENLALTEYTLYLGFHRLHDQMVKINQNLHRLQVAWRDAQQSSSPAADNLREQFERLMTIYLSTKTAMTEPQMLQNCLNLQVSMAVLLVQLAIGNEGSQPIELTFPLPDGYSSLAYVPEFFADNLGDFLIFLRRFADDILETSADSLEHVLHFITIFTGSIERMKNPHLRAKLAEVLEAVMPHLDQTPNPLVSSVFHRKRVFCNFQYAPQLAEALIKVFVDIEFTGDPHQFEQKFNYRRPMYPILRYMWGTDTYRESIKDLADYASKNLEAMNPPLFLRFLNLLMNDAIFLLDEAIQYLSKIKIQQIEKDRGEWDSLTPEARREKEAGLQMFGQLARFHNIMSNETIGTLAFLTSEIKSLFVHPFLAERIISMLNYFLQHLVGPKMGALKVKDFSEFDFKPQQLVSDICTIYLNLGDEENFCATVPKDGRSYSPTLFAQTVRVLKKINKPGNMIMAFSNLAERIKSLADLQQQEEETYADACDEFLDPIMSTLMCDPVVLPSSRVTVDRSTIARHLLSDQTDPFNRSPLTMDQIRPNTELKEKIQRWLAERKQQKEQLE
inactive: alvocidib 0 | Tubastatin A -0.087 | [1] 0.029 | defactinib 0.011 | [2] -0.073 | encorafenib 0.018 | [3] -0.102 | alisertib 0.018 | [4] 0.013 | gefitinib -0.041

UCHL5 (UniProt Q5LJA9)
inactive: alvocidib 0.049 | Tubastatin A -0.153 | [1] 0.005 | defactinib 0.015 | [2] -0.156 | encorafenib 0.007 | [3] 0.091 | [4] -0.011

TFPI (UniProt P10646)
inactive: alvocidib 0.245 | Tubastatin A -0.012 | [1] 0.036 | defactinib 0.056 | encorafenib 0.072 | [3] -0.017 | alisertib -0.003 | [4] -0.128 | gefitinib 0.061

THOC5 (UniProt Q13769)
inactive: alvocidib -0.027 | Tubastatin A -0.025 | [1] -0.021 | defactinib -0.008 | [2] -0.016 | encorafenib 0.005 | [3] 0.062 | alisertib 0.059 | [4] 0.006 | gefitinib -0.018

TMEM161B (UniProt Q8NDZ6)
inactive: alvocidib -0.03 | Tubastatin A 0.035 | [1] -0.022 | defactinib 0.067 | encorafenib 0.047 | [3] 0 | alisertib -0.222 | [4] 0.033 | gefitinib -0.008

TBC1D20 isoform 3 (UniProt Q96BZ9)
inactive: alvocidib -0.011 | Tubastatin A -0.131 | [1] -0.017 | defactinib 0.166 | [2] 0.109 | encorafenib 0.037 | [3] -0.047 | [4] -0.021

TXNIP (UniProt Q9H3M7)
inactive: alvocidib 0.017 | Tubastatin A -0.021 | [1] 0.037 | defactinib 0.042 | [2] 0.046 | encorafenib 0.011 | [3] 0.067 | alisertib -0.015 | gefitinib -0.004
